The panel holds about 83,000 compounds, 20% with a hit somewhere; the sample as a whole holds those more often.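 96-well plates, one dose, 48 hours. Percent growth reported; active if below 10.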 Unmarked numbers belong to inactive results. Active and inactive are the calls of the source.
These molecules were tested on HOP-62 NSCLC (assay: NCI-60 one-dose screen, 48 h (100 = growth as untreated, 0 = no growth, -100 = all killed)). Settings: 10 µM unless noted.
Experimental: Growth inhibition of the HOP-62 human Non-Small Cell Lung tumor cell line is measured as a screen for anti-cancer activity. Cells are grown in 96 well plates and exposed to the test compound for 48 hours. Compounds are tested at a single concentration, which is 10^-5 M for most compounds. The reported endpoint is percent growth (GI% or GIPRCNT), where numbers from 0 - 100% represent growth inhibition, and numbers from -100% - 0 represent cell death. For example, a value of 40 represents 60% growth inhibition. A value of 0 means no net growth occurred over the course of the experiment. A value of -40 indicates 40% of cells at the beginning of the experiment died by the end of the experiment. A value of -100 means all cells are dead at the end of the experiment.
NCI-60 Human Tumor Cell Lines Screen was performed using the standard one-dose NCI protocol, which is described in more detail at https://dtp.cancer.gov/discovery_development/nci-60/default.htm.
Compounds with GIPRCNT values below 10 were considered active. Activity score was based on GIPRCNT using the following formula: […]
Score is 0 for GIPRCNT values of 100 or above, 50 for GIPRCNT values of 0, and 100 for GIPRCNT values of -100.

Question: `COC(=O)c1[nH]cnc1/N=N/N(C)CCO` was tested. Which growth did it give?
Answer: Its growth is 97.4%.

Question: Which growth does the source give for `c1cc[n+](Cc2c3ccccc3cc3c2ccc2ccccc23)cc1` here?
Answer: The growth was 23.7%.

Question: With `Cc1cc(N2CCOCC2)nc(N(CCNc2ccnc3cc(Cl)ccc23)Cc2cccs2)n1` as the molecule, how does the growth read?
Answer: Its growth is 19.8%.

Question: For `Clc1ccc2c(NCCNc3nc(N4CCCC4)nc4ccccc34)ccnc2c1`, which growth is on record?
Answer: Its growth is -47.2% (active).

Question: For `COC(=O)CNC(=O)[C@@H](OC)[C@@H]1Cc2cc3cc(OC4CC(OC5CC(O)C(O)C(C)O5)C(O)C(C)O4)c(C)c(O)c3c(O)c2C(=O)[C@H]1OC1CC(OC2CC(OC3CC(C)(O)C(O)C(C)O3)C(O)C(C)O2)C(O)C(C)O1` (stereo not given in full), which growth is on record?
Answer: The growth was 21.6%.

Question: For `Nc1ccc(S(=O)(=O)O)c2cc(S(=O)(=O)O)cc(O)c12`, which growth is on record?
Answer: The growth was 107%.

Question: With `CCc1nc2cc(/C=C/C(=O)NO)c(F)cc2c(=O)n1CCc1ccccc1` as the molecule, how does the growth read?
Answer: The growth was -4.23% (active).

Question: For `CNC(=O)c1c(C)oc2cc(Oc3ncnc4cc(OC)c(OC)cc34)ccc12`, which growth is on record?
Answer: The growth was 82.9%.

Question: For `O=C(Nc1ccc(C2=NCCCN2)cc1)c1ccc(C(=O)Nc2ccc(C3=NCCCN3)cc2)nc1`, which growth is on record?
Answer: The growth was 97.2%.

Question: For `O=C(NOC[C@H](O)CO)c1ccc(F)c(F)c1Nc1ccc(I)cc1F`, which growth is on record?
Answer: Its growth is 27.7%.

Question: For `Cn1ncc(Cl)c1-c1cc(C(=O)N[C@H](CN)Cc2cccc(F)c2)sc1Cl`, which growth is on record?
Answer: The growth was 25.4%.

Question: How did the growth turn out when `O=C1NC(=O)C(c2cnc3ccccn23)=C1c1cn2c3c(cc(F)cc13)CN(C(=O)N1CCCCC1)CC2` was run?
Answer: The growth was 26.1%.

Question: `O=C(Nc1cn[nH]c1-c1nc2ccc(CN3CCOCC3)cc2[nH]1)NC1CC1` was tested. Which growth did it give?
Answer: Its growth is -9.72% (active).

Question: With `CC(=O)c1c(C)c2cnc(Nc3ccc(N4CCNCC4)cn3)nc2n(C2CCCC2)c1=O` as the molecule, how does the growth read?
Answer: The growth was 42%.

Question: For `CCNC(=O)C#Cc1ccc2c(C(=Nc3ccc(CN(C)C)cc3)c3ccccc3)c(O)[nH]c2c1`, which growth is on record?
Answer: Its growth is 4.11% (active).

Question: For `C/C(=N\NC(=O)Cn1c(-c2ccc(S(C)(=O)=O)cc2)nc2ccccc21)c1ccc(Cl)cc1`, which growth is on record?
Answer: Its growth is 88.6%.

Question: With `CC(=O)OC(C(=O)c1ccccc1)c1ccccc1` (stereo not given) as the molecule, how does the growth read?
Answer: The growth was 103%.

Question: For `N#CC(C#N)=NO`, which growth is on record?
Answer: Its growth is 85.8%.

Question: With `CO[C@H]1C[C@@H]2CC[C@@H](C)[C@@](O)(O2)C(=O)C(=O)N2CCCC[C@H]2C(=O)O[C@H]([C@H](C)C[C@@H]2CC[C@@H](OC(=O)C(C)(CO)CO)[C@H](OC)C2)CC(=O)[C@H](C)/C=C(\C)[C@@H](O)[C@@H](OC)C(=O)[C@H](C)C[C@H](C)\C=C/C=C/C=C/1C` as the molecule, how does the growth read?
Answer: The growth was 21.8%.

Question: For `CN1CCC(CNc2ccc3ncc(-c4cccc(OC(F)(F)F)c4)n3n2)CC1`, which growth is on record?
Answer: The growth was -53.1% (active).

Question: For `COc1ccc2c(CCc3ccc(Cl)cc3)c3[n+](cc2c1OC)CCc1cc2c(cc1-3)OCO2`, which growth is on record?
Answer: Its growth is 75.8%.

Question: How did the growth turn out when `Clc1ccc2c(NCCCNCc3ccc4c(c3)OCO4)ccnc2c1` was run?
Answer: Its growth is 42.7%.

Question: For `NC(=O)c1n[nH]n2c1nc(=O)c1c3c(sc12)CCCC3`, which growth is on record?
Answer: The growth was 96.5%.

Question: `C=C1C[C@H](O)[C@H](Br)C(C)(C)[C@@]12CCC(C)=C(Cl)C2` was tested. Which growth did it give?
Answer: Its growth is 35.6%.

Question: With `Cc1cc(Nc2nc(N[C@@H](C)c3ncc(F)cn3)ncc2Cl)n[nH]1` as the molecule, how does the growth read?
Answer: The growth was 60.3%.

Question: For `Nc1c(Cl)cccc1[N+](=O)[O-]`, which growth is on record?
Answer: The growth was 98.8%.

Question: How did the growth turn out when `COc1cc(NC2CCC(=O)N2c2ccc(Cl)cc2Cl)cc(OC)c1OC` (stereo not given) was run?
Answer: Its growth is 103%.

Question: How did the growth turn out when `CS(=O)(=O)N1CCc2c(-c3cnc(N)nc3)nc(N3CCOCC3)nc21` was run?
Answer: The growth was 4.78% (active).

Question: With `Cc1cc(C2(c3ccc(O)c(C)c3)OS(=O)(=O)c3ccccc32)ccc1O` as the molecule, how does the growth read?
Answer: The growth was 107%.

Question: `CN1CCN(CCCOc2cccc3nc(Nc4ccc(Cl)c(C(F)(F)F)c4)ccc23)CC1` was tested. Which growth did it give?
Answer: The growth was 15.5%.

Question: For `O=c1sn(-c2cccc3ccccc23)c(=O)n1Cc1ccccc1`, which growth is on record?
Answer: The growth was 76.6%.

Question: How did the growth turn out when `C=CC(=O)N1CCC[C@@H](n2nc(-c3ccc(Oc4ccccc4)cc3)c3c(N)ncnc32)C1` was run?
Answer: Its growth is 73.1%.

Question: For `C[C@@H](NC(=O)c1ncnc(N)c1Cl)c1ncc(C(=O)Nc2cc(C(F)(F)F)c(Cl)cn2)s1`, which growth is on record?
Answer: The growth was 63.1%.

Question: Which growth does the source give for `O=C(NC1CCNCC1)c1[nH]ncc1NC(=O)c1c(Cl)cccc1Cl` here?
Answer: Its growth is -18.5% (active).

Question: How did the growth turn out when `COc1c(C(NC(=O)c2ccccc2)c2sccc2C)cc(Cl)c2cccnc12` (stereo not given) was run?
Answer: The growth was 88.2%.

Question: How did the growth turn out when `Cn1ncc(Cl)c1-c1cc(C(=O)N[C@H](CN)Cc2ccc(F)c(F)c2)oc1Cl` was run?
Answer: The growth was -49.4% (active).

Question: `N#Cc1c(-c2ccc(C(F)(F)F)cc2)c(F)c(NCCC2CCC(O)C2)n2c1nc1ccccc12` (stereo not given) was tested. Which growth did it give?
Answer: Its growth is 59.2%.

Question: Which growth does the source give for `COc1cccc(Nc2ncnn3ccc(CN4CC[C@@H](N)[C@H](O)C4)c23)c1` here?
Answer: Its growth is 18.7%.

Question: Which growth does the source give for `Cc1sc2c(c1C)c(=O)nc1c(-c3nc(-c4ccccc4)cs3)n[nH]n12` here?
Answer: The growth was 92.4%.

Question: With `Cc1cn(-c2cc(NC(=O)c3ccc(C)c(Nc4nccc(-c5cnccn5)n4)c3)cc(C(F)(F)F)c2)cn1` as the molecule, how does the growth read?
Answer: Its growth is 55.9%.
